Bioassay records deposited in PubChem BioAssay by Sanford-Burnham Center for Chemical Genomics.
VHR inh color = inhibitors of human VHR1 phosphatase (DUSP3); recombinant VHR phosphatase, colorimetric substrate read-out; inhibition, % at 20 µM; 0.7% of 50,000 active; in the data active = inhibition above about 60%
Target sequence (P51452 whole entry, looked up): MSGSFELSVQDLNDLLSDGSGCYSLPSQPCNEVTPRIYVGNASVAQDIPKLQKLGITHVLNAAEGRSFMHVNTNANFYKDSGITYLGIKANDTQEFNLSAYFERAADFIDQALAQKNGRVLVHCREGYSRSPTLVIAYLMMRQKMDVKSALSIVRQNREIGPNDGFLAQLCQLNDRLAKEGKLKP
Hits are given with their value; i = inactive. Many of the other results were omitted from the sample, so hits are more common in it than they were.

SMILES	VHR inh color
C=CCc1cccc2cc(C(=O)NNC(=O)c3ccc(OC)cc3)c(=O)oc12	i
COc1cc(/C=C2\SC(=Nc3ccc(C)c(Cl)c3)NC2=O)ccc1O	68
O=C(NCCOc1ccccc1F)c1ccc(F)c2ccccc12	i
C=CCN1C(=O)/C(=C/c2ccc(C)cc2)SC1=S	i
Cc1cc(Br)ccc1NC(=O)c1cccc(N(C)C)c1	i
Cc1ccc(C)n1-c1cccc2cccnc12	i
O=C(CC1S/C(=N\N=C\c2ccco2)NC1=O)Nc1ccccc1F (stereo not drawn)	i
Clc1ccccc1CSc1nnnn1-c1ccccc1	i
CCOc1cc(/C=C2\SC(=S)N(/N=C/c3ccc(O)c(OCC)c3)C2=O)ccc1O	i
Cc1ccccc1NC(=O)c1c(-c2cnc3ccccc3c2C(=O)Nc2ccccc2C)cnc2ccccc12	i
O=C1C(Nc2ccccc2)=CC(Nc2ccccc2)/C1=C\c1ccccc1 (stereo not drawn)	i
COc1ccc(OCC(=O)Nc2c(C)cccc2C)cc1	i
COc1cccc(-c2cc(C(=O)Nc3ncccn3)c3ccccc3n2)c1	i
O=C1NN(c2ccccc2)C(=O)/C1=C/c1ccc(-c2ccccc2)o1	110.9
CCc1ccc(N2C(=O)NC(=O)/C(=C/C=C/c3ccco3)C2=O)cc1	i
COc1ccc(/C=C/C(=O)Nc2c(C)ccc3nsnc23)cc1	i
CSc1ccc(C2Nc3ccc4ccccc4c3C3=C2C(=O)CC(C)(C)C3)cc1 (stereo not drawn)	i
CC(=O)Oc1ccc(C(=O)Nc2cccc(-c3nnc(-c4ccccc4)o3)c2)cc1	i
C(/C=C/c1ccco1)=N/N1CCN(c2ccccc2)CC1	i
Cc1ccc(/C(O)=C2\C(=O)C(=O)N(CCCC(=O)O)C2c2ccccc2F)cc1 (stereo not drawn)	i
C=CCN1C(=O)/C(=C\C=C\c2ccccc2)SC1=S	i
Cc1cccc(NC(=O)C2C(c3ccccc3)C=CC(c3ccccc3)C2C(=O)O)c1C (stereo not drawn)	97.9
CCOC(=O)c1c(N)sc(C)c1-c1ccc(CC(C)C)cc1	63.6
O=C(c1ccccc1)N1CCN(C(=O)c2ccccc2)C1	i
O=C1NC(=S)N(c2ccccc2)C(=O)/C1=C/c1cc(Cl)cc(Cl)c1O	i
SMILES	VHR inh color
Clc1cc2c(cc1CSc1nc3ncccc3[nH]1)OCO2	i
Cc1ccc(-c2csc(N)c2C(=O)OC(C)C)cc1C	84
CC(=O)Oc1ccc(NC(=O)CN2C(=O)c3ccccc3C2=O)c(C)c1	i
CN1CCN(C(=O)c2ccccc2NC(=O)CN2C(=O)c3ccccc3C2=O)CC1	i
C=CCN1C(=O)/C(=C\c2ccc(-c3ccc([N+](=O)[O-])cc3Br)o2)C(=O)NC1=S	i
CCOc1ccccc1NC(=O)c1c(NC(=O)Cc2ccc(OC)cc2)sc2c1CCC(C)C2 (stereo not drawn)	i
Cc1ccc(NCC(=O)N/N=C\C=C\c2ccco2)cc1	i
Cc1ccc(C=C2C(=O)NC(=S)N(c3ccccc3F)C2=O)s1	i
Cc1c(/C=C/c2nc3ccccc3c(=O)n2-c2ccccc2)c2ccccc2n1C	i
CCOc1cc(/C=N/n2cnnc2)ccc1OCc1cccc2ccccc12	112
CC1=C(C)CC2C(=O)N(c3ccc(-c4ccc([N+](=O)[O-])cc4)cc3)C(=O)C2C1 (stereo not drawn)	i
O=C(O)C1C2CCCC1C2c1ccccc1 (stereo not drawn)	101
COc1ccc(CNS(=O)(=O)c2c(C)cc(C)cc2C)cc1	i
CCCOC(=O)c1cccc(NC(=O)c2cccc(Cl)c2)c1	i
Cc1cccc(C)c1-n1c(C)cc(/C=N/NC(=O)c2ccncc2)c1C	i
COc1ccc(C(=O)Nc2cc(C)cc(C)c2)c(OC)c1	i
O=C(O)C1Nc2c(Cl)cc(Cl)cc2C2C=CCC12 (stereo not drawn)	97
O=C(Nc1ccc(Cl)c(Cl)c1)C1C2/C=C\CCCCC21 (stereo not drawn)	i
COc1ccc(C2/C(=C(\O)c3ccc(C)cc3)C(=O)C(=O)N2CCCC(=O)O)cc1OC (stereo not drawn)	i
CCc1ccc(OCCNc2cc(N3CCCC3)ccc2[N+](=O)[O-])cc1	i
CCOC(=O)c1c(N)sc(C)c1-c1ccc(OCC)cc1	i
Clc1ccc(CSc2nnnn2-c2ccccc2)cc1	i
COc1ccc(C2Nc3ccc(C(=O)c4ccccc4)cc3NC3=C2C(=O)CCC3)c(OC)c1 (stereo not drawn)	68
CN(C1=C(Cl)C(=O)N(c2ccccc2)C1=O)c1ccccc1	i
COc1cc(/C=N/Nc2nc(-c3ccccc3)c(-c3ccccc3)s2)ccc1O	i
SMILES	VHR inh color
COc1ccc(C2CC(=O)C3=C(C2)Nc2ccccc2NC3c2coc3c(Cl)cc(Cl)cc3c2=O)cc1 (stereo not drawn)	105
Cc1ccc(NC(=O)CN(c2ccc(C)cc2)S(=O)(=O)c2ccc(F)cc2)cc1	i
c1ccc(CNc2ccc(-c3nc4ccccc4o3)cc2)cc1	i
C=CCOc1ccc(Cl)cc1/C=C1/C(=N)N2N=C(CCC)SC2=NC1=O	108
COc1ccc(N2C(=O)C=CC2=O)cc1	i
Cc1cc(Br)ccc1N1C(=O)/C(=C/c2cc(C)n(C)c2C)C(=O)NC1=S	i
COc1ccc2oc(=O)c(-c3ccc([N+](=O)[O-])cc3)cc2c1	i
COc1ccc(C2NC(=S)NC(C)=C2C(=O)Nc2ccccc2Cl)c(OC)c1 (stereo not drawn)	i
O=c1c2ccccc2nc(/C=C/c2c[nH]c3ccccc23)n1-c1cccc([N+](=O)[O-])c1	i
COc1cc(/C=C2/C(=O)NC(=O)N(c3ccc(C(C)C)cc3)C2=O)ccc1O	i
Cc1cc(C)nc(NS(=O)(=O)c2ccc(Nc3nc(-c4sc(N)nc4C)cs3)cc2)n1	67
CCN1C(=O)/C(=C\c2cc(Cl)c(OCc3ccccc3)c(OC)c2)SC1=S	i
Cc1onc(-c2ccccc2Cl)c1C(=O)Nc1ccc(C(C)C)cc1	i
Cn1/c(=N/N=C/c2ccncc2)sc2ccccc21	i
CCOc1ccccc1N(CC(=O)Nc1cc(Cl)cc(Cl)c1)S(=O)(=O)c1ccccc1	i
CCN1C(=O)/C(=C/c2ccc(C)o2)C(=O)NC1=S	i
CC(C)CCNC(=O)c1ccc(Cl)c(Cl)c1	i
COc1cccc(-c2cc(C(=O)Nc3nc4ccccc4s3)c3ccccc3n2)c1	68
COc1ccccc1C1Nc2ccc(C(=O)c3ccccc3)cc2NC2=C1C(=O)CCC2 (stereo not drawn)	i
O=C1NC(=O)N(c2cccc(Br)c2)C(=O)/C1=C/c1ccc(-c2ccc(C(=O)O)cc2)o1	99.7
CCOc1ccc(N2C(=O)/C(=C/c3cccc4ccccc34)SC2=S)cc1	i
COc1ccccc1OCCOc1cccc(/C=N/n2cnnc2)c1	i
COc1ccc(C2/C(=C(/O)c3ccc(C)cc3)C(=O)C(=O)N2CCCn2ccnc2)c(OC)c1 (stereo not drawn)	i
O=C1NC(=S)N(c2ccccc2F)C(=O)/C1=C/c1ccc(Sc2ccccc2)o1	i
Cc1cc(=O)oc2cc(OCC(=O)Nc3sc4c(c3C(N)=O)CCC4)ccc12	78
Cc1ccc(-n2c(C)cc(/C=N/NC(=O)c3ccncc3)c2C)cc1C	i
O=C(Cc1ccc([N+](=O)[O-])cc1)Nc1ccc(F)cc1F	i
CC1=C(C(=O)OCC(F)(F)F)C(c2ccccc2)NC(=O)N1 (stereo not drawn)	i
O=C1CC(=O)N(c2cccc(Cl)c2)N1	75
